# A selection: hits, their analogues and other compounds. The true share with any hit is near 1.6%.
# CCHFV vOTU inh: CCHFV vOTU protease inhibitors, primary screen, biochemical, Pep-AMC substrate, fluorescence; 370,000 tested, 0.55% active; AID 651958, 2012; Crimean-Congo hemorrhagic fever virus L polyprotein viral ovarian tumor (vOTU) protease …; inhibition, % at 11.5 µM; in the data active = inhibition above about 30%; note: 0% = vehicle wells with enzyme and 100% = no enzyme wells
# ugtP null kill: growth inhibition of ugtP-null S. aureus, primary screen, RN4220 ugtP deletion, OD600; 16 h; growth inhibition, % (test concentration not listed); 330,000 tested, 0.54% active; in the data active = growth inhibition above about 68%;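 note: plate controls were untreated wells for no effect and antibiotic for full effect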
# RN4220 kill: growth inhibition of S. aureus RN4220, primary screen, OD600 | 16 h | inhibition, % (no concentration beside the values) | 330,000 tested, 0.33% active; in the data active = inhibition above about 85%;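 note: plate controls were untreated cells for no effect and reference antibiotic for full effect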
# BJeLR lethal: MLPCN primary cell-based screen for lethality selective to Ras in HRASV12 cells; BJeLR (HRASV12) viability, CellTiter-Glo ATP luminescence, 48 h; inhibition, % (concentration not given with the values); 300,000 tested, 0.17% active; AID 1554, 2009; in the data active = inhibition above about 50%
# PfHsp40 rescue: rescue of yeast from PfHsp40 toxicity, primary screen, S. cerevisiae, ATP luminescence. S. cerevisiae expressing PfHsp40, growth rescue. growth rescue, % at 12.5 µM. 340,000 tested, 0.68% active; in the data active = growth rescue above about 28%, passing the limit was not always enough;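 note: yeast W303a lacking pdr1 and pdr3 grown in galactose medium; growth measured after three days at 30 °C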
# The depositor's hits bear a star; x = no result given.
SMILES,CCHFV vOTU inh,ugtP null kill,RN4220 kill,BJeLR lethal,PfHsp40 rescue
COc1ccc(CN2CC(Cc3ccccc3)C(CC(=O)Nc3ccccc3)C2=O)cc1 (stereo not drawn),x,0,6,x,x
O=C1C=C(O)c2c(O)cc(O)c(O)c2C1=O,12,-10,48,-3,248*
CN=C(Nc1ccc(Cl)cc1)c1cccc(C(F)(F)F)c1,-3,-13,2,1,2
CCOc1ccc(C(=O)Nc2ccc(Cc3ccncc3)cc2)cc1Br,-9,-14,-8,-4,60*
CCn1cc(C(=O)O)c(=O)c2ccc(C)nc21,8,66,0,5,12
Cc1cc(C=C2SC(=S)NC2=O)c(C)[nH]1,x,0,13,x,x
Cc1ccccc1-n1c(SCC(N)=O)nc2sc(-c3ccccc3)cc2c1=O,-2,-1,-16,0,0
CC(CCc1oc2ccc(Br)cc2c1-c1ccc(C)o1)=NO,x,89*,-5,x,x
COc1ccc(NC(=O)C2CCCN(S(=O)(=O)c3ccc4[nH]c(=O)ccc4c3)C2)cc1 (stereo not drawn),9,2,7,-9,0
CC(=NNS(=O)(=O)c1ccccc1)c1ccc2c(c1)OCO2,x,2,2,x,x
COC(=O)C1=C(c2ccc(OC(F)(F)F)cc2)CC2CCC1N2C(=O)NCCOc1ccccc1Cl (stereo not drawn),x,2,-12,x,x
CCOC(=O)C(CC)C(C)=NNC(=O)c1ccccc1O (stereo not drawn),x,3,12,x,x
CCn1c(O)c(C2=c3ccccc3=NC2=O)c2cc(Br)ccc21,1,101*,100*,4,x
Cc1onc(-c2ccccc2)c1C(=O)Nc1ncc([N+](=O)[O-])s1,15,82*,80,10,1
Cc1ccsc1C=NNS(=O)(=O)c1ccc([N+](=O)[O-])cc1,x,7,12,x,x
O=C(NCc1ccccc1)C1=CC(c2coc3ccccc3c2=O)CC(OCc2ccc(CO)cc2)O1 (stereo not drawn),x,-1,3,x,x
O=[N+]([O-])c1ccc(-c2nc(Nc3cccc(O)c3)c3ccccc3n2)cc1,14,83*,85*,-2,0
Cc1cccc(N2C(=O)N3C(c4ccc(F)cc4)C4C(=O)N(C5CCCCC5)C(=O)C4[C@]3(Cc3ccccc3)C2=O)c1 (stereo partly drawn),x,5,6,x,x
CC(Cc1ccccc1)=NNC(=O)c1cc(C(C)(C)C)[nH]n1,x,3,8,x,x
O=S1(=O)CCC(NS(=O)(=O)/C=C/c2ccccc2)C1 (stereo not drawn),-7,-1,-1,-4,-1
CCOc1cc(/C=N/NC(=O)c2c(-c3ccccc3)noc2C)ccc1O,6,x,x,2,0
COc1ccc(CSCCNC(=S)Nc2ccccc2)cc1Cl,-2,-2,16,-7,45*
COc1ccc(N/C=C/C(=O)c2cc(OC)c(OC)c(OC)c2)cc1,-4,1,1,53*,1
Cc1csc2nc(O)c(C(=O)NCCC3=CCCCC3)c(=O)n12,2,52,3,0,15
CCOC(=O)c1c(C)[nH]c(C(=O)N/N=C\c2ccccc2O)c1C,1,x,x,37,37*
SMILES,CCHFV vOTU inh,ugtP null kill,RN4220 kill,BJeLR lethal,PfHsp40 rescue
COCCN1C(=O)NC(c2cccc(C(F)(F)F)c2)C(C(=O)OC)C1C (stereo not drawn),x,14,6,x,x
CCOC(=O)C1C2COc3ccc(C)cc3C2N2C(=O)c3ccc(C)cc3NC(=O)[C@@]12C (stereo partly drawn),x,-6,5,x,x
O=C(c1cc(COc2ccc(F)cc2Cl)on1)N1CCN(C2CCCC2)CC1,16,-12,-3,2,2
COc1ccc(Cl)cc1C(=O)NNC(=S)NC(=O)c1cc(-c2ccccc2)nc2ccccc12,-1,97*,93*,9,1
Cc1ccc(S(=O)(=O)N2C(c3cccs3)CC=C(C(=O)O)C2c2ccc(Cl)cc2)cc1 (stereo not drawn),x,11,23,x,x
O=C(NN=C1CC2C=CCC12)c1cccs1 (stereo not drawn),x,2,-1,x,x
O=C(CSc1ccc(-c2ccccn2)nn1)c1ccccc1,-1,6,7,0,401*
Cc1cc(NS(=O)(=O)c2ccc(CC(C)C)cc2)no1,7,-9,6,1,40*
C[C@H](C[C@H](O)[C@H]1OC1(C)C)C1=C2C[C@H](O)C3[C@@]4(C)CCC(=O)C(C)(C)C4CC[C@]3(C)[C@@]2(C)CC1 (stereo partly drawn),17,x,x,x,40*
Cc1nc(SC(C)C(=O)Nc2cccc(C(F)(F)F)c2)c2c(C)c(C(=O)O)sc2n1 (stereo not drawn),22,12,14,-16,49*
O=[N+]([O-])c1cc2oc3c(c2c(C=NCc2ccccc2)c1O)CCCC3,1,-3,1,-7,230*
COCC1=C(C(=O)OC(C)OC(=O)OC(C)C)N2C(=O)C(NC(=O)C(=NOC)c3csc(N)n3)C2SC1 (stereo not drawn),x,43,68,x,x
CCN1C(=O)N(CC)C(=O)C2(Cc3ccccc3N3CCN(c4ccccc4)CC32)C1=O (stereo not drawn),-6,89*,3,-1,x
Cc1ccc(-c2[nH]c3cc(C(N)=O)ccc3c(=O)c2O)cc1,10,x,x,8,44*
CCCOc1ccc(CCC(=O)NN=Cc2ccco2)cc1,x,0,0,x,x
Cc1cc(-c2ccccc2)nc(NN=Cc2ccc(O)cc2)n1,x,-2,9,x,x
CC(=O)c1cnn(-c2ccc(Cl)cc2)c1C,2,-1,3,-5,-2
CC(CC(=O)NCc1ccco1)=NNC(=O)COc1ccc(Cl)cc1Cl,x,5,1,x,x
Cc1cc(C)cc(NC(=S)Nc2ccc(Cl)c(Cl)c2)c1,-17,101*,100*,-5,-1
O=c1c2ccccc2oc2cc(-c3ccc4[nH]ccc4c3)ccc12,-1,88*,88*,6,11
COc1ccc(-n2c(-c3ccccc3)cc3c2CCCC3=O)cc1,x,8,-5,10,134*
N#Cc1ccc(-c2c(-c3ccccc3)ncc3cc(F)ccc23)cc1,-2,10,3,x,124*
CC(=O)OCC1=C(C(=O)OC(C)(C)C)N2C(=O)[C@@H](NC(=O)Cc3ccccc3)[C@H]2SC1,11,94*,96*,x,-1
Cc1cccc(N2CCN(CC(=O)N(C)Cc3ccccc3)CC2C)c1 (stereo not drawn),-11,0,2,-7,44*
CCOC(=O)C1=C(C)N=c2sc(=Cc3ccc(OCC(=O)O)cc3)c(=O)n2C1c1cc(OC)c(OC)c(OC)c1 (stereo not drawn),x,5,5,x,x
SMILES,CCHFV vOTU inh,ugtP null kill,RN4220 kill,BJeLR lethal,PfHsp40 rescue
O=C(Nc1nc2c(F)cccc2s1)c1ccc([N+](=O)[O-])o1,-7,74,-1,-10,0
C/C(=N\NC(=O)c1cccc2ccccc12)c1ccccn1,17,x,x,79*,0
CC1CCN(C(=O)c2[nH]cnc2C(=O)NC(C)C(=O)OC(C)(C)C)CC1 (stereo not drawn),x,3,6,x,x
CSc1ccccc1OCc1cc(C(=O)N2CCN(C)C(c3ccccc3)C2)no1 (stereo not drawn),-2,-18,2,3,78*
COc1ccc(-c2cc(-c3ccccc3)[n+](C)c(-c3ccccc3)c2)cc1,-24,-1,-1,10,x
Cc1ccc(C)c(N2CCN(S(=O)(=O)c3ccc4c(c3)NC(=O)CC(=O)N4)CC2)c1,10,90*,23,0,1

# Screening data as filed in PubChem BioAssay.
